Columns and labels:
Test in all cases: PBM binding z-score (relative to random genomic background probes); higher = stronger binding; sequences stand for … in GC…GCGATTGACAGCGTAGAATGAAGG
[1] = system: RARb homodimer (NR concentration 270 nM)
Summary of the method: (§1)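 Probes were double-stranded and carried 34-nt variable regions with direct-repeat seeds, single-nucleotide variants, half-site ablations and random human genomic background sequences, printed on custom Agilent 4×180K protein-binding microarrays. Arrays were incubated 1 h with ligand-free nuclear receptor dimers in PBS pH 7.4, 2% milk, 0.02% Triton X-100, 1 mM DTT, 0.2 mg/mL BSA and 0.4 mg/ml salmon testes DNA. Antibodies against each partner (one per run) detected binding, and scanned fluorescence was regression-normalized. Binding z-scores use the random background probes as reference.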

[2] = system: RARg:RXRa (NR concentration 270 nM, RXRa partner concentration 90 nM)
Summary of the method: as §1

[3] = system: RARg homodimer (NR concentration 270 nM)
Summary of the method: as §1

[4] = system: RXRa DBDmut IVT, anti-RXR (DBD mutation: RXRa K156A/R161A, NR concentration 90 nM)
Summary of the method: as §1

[5] = system: RXRa homodimer (NR concentration 180 nM)
Summary of the method: as §1

[6] = system: THRa:RXRa (NR concentration 90 nM, RXRa partner concentration 90 nM)
Summary of the method: as §1

[7] = system: THRa homodimer (NR concentration 90 nM)
Summary of the method: as §1

[8] = system: VDR homodimer (NR concentration 270 nM)
Summary of the method: as §1

Sequence | PBM binding z-score [1] | PBM binding z-score [2] | PBM binding z-score [3] | PBM binding z-score [4] | PBM binding z-score [5] | PBM binding z-score [6] | PBM binding z-score [7] | PBM binding z-score [8]
TCTTGTAGATCAATAGTGGTTAAGAAAGTGCGCT | -0.161 | -0.0273 | -0.193 | 0.933 | 0.198 | 0.0334 | -0.033 | 0.464
TCTCGGAGGACACGAAGGTCAGAGGTTTCCAGAG | 4.01 | 3.24 | 3.9 | 0.797 | 2.29 | 3.07 | 1.17 | 1.73
CGTCCAAGGTCATAGGAGGTCAGTGAGGACAGAT | 5.13 | 6.73 | 7.15 | 4.28 | 6.16 | 5.22 | 4.53 | 5.81
CGTCCAAGGTCCGCAGGTCAGTGAAAGCGACGTG | 2.24 | 1.06 | 1.49 | 0.0611 | 0.267 | 1.04 | 0.0358 | -0.00185
CGAGCTAGGTCAAGGACAGTGAATCTCCGCACGC | 2.95 | 3.8 | 4.67 | 1.27 | 2.28 | 3.02 | 1.62 | -0.0669
ATCTCTAGGTAACGAGTTCAGTGAAAGAGAGGAC | 1.67 | 1.08 | 1.07 | 1.58 | 1.01 | 1.97 | 1.21 | 4.11
ATCTCTAGGTACAGTTCAGTGAAAGATCGATAGA | 0.899 | 0.55 | 0.987 | 1.95 | 0.449 | 0.634 | 0.0799 | 1.77
ATATGTAGGTTAAGGGTAATTCAGGTTGGTTCGC | 1.56 | 1.13 | 1.08 | 0.754 | 1.64 | 2.43 | 1.45 | 1.89
TTGCCAAGGTGAAGGTCGTTGATCCCTCTGTAGA | 1.62 | 1.23 | 1.02 | 0.0935 | 1.68 | 2.31 | 0.87 | 0.534
CCAGACAGGTGAGAAGGTGACTCAGCCTCGATTA | 1.23 | 1.04 | 0.771 | -0.175 | 0.552 | 0.445 | 0.379 | -0.284
TCATATAGGCAAACAGGTGAAAGTCCGTAAGTTA | 0.521 | 0.00145 | 0.112 | 1.26 | 0.527 | 0.197 | 0.185 | 0.251
CCTACTTGGTCAGGAGGTCACACACCGGATATGA | 4.48 | 4.98 | 4.1 | 0.751 | 5.02 | 3.59 | 2.33 | 2.54
AAAACGAGGGCAATGAGTTGATAGCACGGGTGGC | 1.2 | 1.23 | 1.6 | 2.07 | 1.13 | 1.31 | -0.257 | 3.26
GGAACGAGGGCAAAGATGATAGCATCTGTCGACG | 0.55 | 1.1 | 1.59 | 2.33 | 1.02 | 0.506 | -0.734 | 0.578
TCTAGTTGATCACGGAGGTCACACACGACGGGTA | 3.89 | 4.17 | 3.92 | 0.917 | 4.56 | 3.52 | 2.48 | 2.18
TCTGCTAGGTCAACGATTGTCAGCTAATCTGCTA | 3.06 | 3.75 | 4.64 | 1.16 | 2.41 | 2.77 | 0.845 | -0.274
CCTAGCAGGCCAGGGTCACTTAAGCATTTCGCTT | 2.51 | 2.93 | 2.28 | 0.27 | 3.13 | 2.67 | 0.864 | 1.25
GTACCACGGTGAATAGGTCGTTGATGAGTAGGCG | 0.859 | 0.755 | 0.261 | -0.3 | 0.707 | 0.209 | -0.565 | 0.098
TATAGTTGGTCAAAGGTCACACACTCGAAATGCG | 5.04 | 7.01 | 6.33 | 0.941 | 8.14 | 4.24 | 1.79 | 2.12

Sequence | PBM binding z-score [1] | PBM binding z-score [2] | PBM binding z-score [3] | PBM binding z-score [4] | PBM binding z-score [5] | PBM binding z-score [6] | PBM binding z-score [7] | PBM binding z-score [8]
GCATATAGGTAATATAAGGTGAAAGTCCGATTGT | 0.859 | 0.463 | 0.731 | 0.683 | 1.07 | 4.5 | 2.32 | 0.0802
CATATTAGTTGACCATAAGGGCAACCGAAGCTCG | 2.07 | 1.61 | 1.37 | 0.612 | 0.942 | 1.95 | 1.35 | 1.14
CGTCCAAGGTCAGCCGGTCAGTGAAAGCGACGTG | 4.5 | 5.54 | 6.43 | 2.56 | 3.93 | 3.58 | 1.93 | 0.973
ACTTACGGGTCAACGAGGTTAAAGCACGCGTATA | 3.82 | 5.73 | 5.18 | 2.51 | 6.72 | 4.25 | 1.17 | 3.67
TCTTGTGGATCAGCAGGTTAAGAAAGCTGGCCAA | 0.366 | -0.0321 | -0.331 | 0.589 | 0.119 | 0.227 | -0.125 | 0.0128
ACTAGTTGGTCAGCTGAGGTCAAACACAATTCGG | 4.23 | 4.33 | 3.72 | 1.72 | 4.56 | 4.9 | 4.87 | 3.66
TATACAGGGTCAAAGTCCAGAGTACGAATGTCGA | 3.51 | 5.73 | 4.9 | 3.86 | 6.73 | 3.65 | 1.15 | 4.02
GCGACTGGGGCATCAGCAGTTTACCATAACTTAA | 0.541 | 0.124 | 0.341 | 0.507 | 0.0851 | 0.0532 | -0.343 | 0.258
TCTAGTTGGTCACGGAGGTCAGACACGACGGGTA | 3.9 | 3.72 | 3.75 | 1 | 3.4 | 2.79 | 1.39 | 1.56
TCTCGGAGGACACGAAGGGCAGAGCTTTCCAGAG | 1.42 | 0.796 | 1.71 | 0.216 | -0.0528 | 1.33 | 0.123 | -0.0061
AATACAGGGTCATCGTAGGCCAGTGTACGCACAG | 3.7 | 5.65 | 5.19 | 3.59 | 6.76 | 4.57 | 1.49 | 2.98
TAGCCTAGGTCATGGGCCAGTATCCCACGCGAAC | 2.76 | 4 | 4.2 | -0.01 | 3.19 | 3.18 | 1.65 | 0.301
GCAGACAGGTGAGACGCAGGTAACTCAGGGTGGC | -0.0826 | 0.237 | 0.034 | -0.867 | 0.28 | 0.763 | -0.588 | -0.464
CCTACTGGGCTAAAAAGGTCATTGATGCCGATAA | 4.14 | 4.08 | 3.54 | 0.543 | 4.39 | 3.01 | 0.22 | 2.22
TCTATTAGTTGATTAGGGCATCCGAAACAGCGGA | 0.405 | 0.611 | 0.418 | 1.08 | 0.604 | 0.428 | 0.317 | 0.435
ACTAGCAGGCCAAGGGTCACTCTAGATTAGTCCG | 3.64 | 3.81 | 3.34 | 0.668 | 3.3 | 2.32 | -0.0207 | 1.03
GCTGCTAGGTCAACAGATGGTCAGCTAAAGCTCG | 2.83 | 4.81 | 4.85 | 1.22 | 2.42 | 2.56 | 0.465 | 0.00157
CCTACTGGGCCAGGAAAGGTCATTGATTCAGTGA | 4.32 | 4.28 | 3.54 | -0.114 | 4.36 | 3.44 | 0.626 | 1.99
ACTAGCAGGCCAAGTTTGGGTCACTCACACAAAG | 2.45 | 2.62 | 1.68 | 0.307 | 1.08 | 2.56 | 1.24 | 0.348

Sequence | PBM binding z-score [1] | PBM binding z-score [2] | PBM binding z-score [3] | PBM binding z-score [4] | PBM binding z-score [5] | PBM binding z-score [6] | PBM binding z-score [7] | PBM binding z-score [8]
CGAACTACGTCAGAACAGGACAGTGAAGGATGAT | -0.0991 | -0.0189 | 0.316 | 0.247 | -0.063 | 0.397 | -0.497 | -0.159
ATCGCTAGGTAAAAGTTCAGTGAATCCCGAGGAT | 2 | 1.37 | 1.46 | 0.265 | 1.64 | 0.795 | -0.348 | 1.16
TCATTTAGGTAAATGCTAGGTGAAAGTCCGATCT | 0.541 | 0.116 | 0.0576 | 1.57 | 0.519 | 1.69 | 0.878 | 0.0956
ACAAACAGGTGAGTGAAGGTAACTCAGCTGGACG | 0.000775 | 0.131 | 0.536 | -0.35 | 0.457 | 1.5 | -0.581 | -0.41
TCATAGAGGTAAAAGGTGAAAGTCGGTGTGGTAA | 1.72 | 2.5 | 0.912 | 1.01 | 4 | 1.97 | -0.0823 | -0.219
CAAACTAGGTCACCGGAAGTTCAAAGTCCGCATG | 4.69 | 7 | 6.24 | 2.68 | 4.64 | 3.85 | 2.14 | 4.8
CAGCCTAGGTCAGGGCCAGTCTAGGAGGAACGTT | 2.6 | 2.83 | 3.7 | -0.45 | 1.5 | 1.98 | 0.28 | -0.275
TCATATAGGTAATACCGGTGAAAGTCGGCATCTA | -0.00712 | 0.24 | 0.212 | 1.35 | 0.935 | 0.246 | 0.113 | -0.092
TCATGTAGGTAAAAGGTGAAAGTCGGTGTGGTAA | 2.05 | 1.81 | 0.855 | 1.49 | 2.61 | 1.75 | 0.569 | 0.332
CCAGACGGGTGAGAAGGTAACTCAGCCTCGATTA | -0.188 | 0.0516 | 0.0574 | -0.845 | 0.0255 | -0.158 | -0.508 | -0.29
TCAGACAGGTGAAGGCAACTCAGGTACGCAGTCG | 0.466 | 0.17 | 0.317 | 0.993 | 0.955 | 0.99 | -0.0896 | -0.101
GCTGCTAGGTTAGGTTGGTCAGCTAACGGGTACG | 0.8 | 0.0162 | 0.355 | 0.0127 | -0.131 | 0.0584 | -0.34 | 0.253
AGAATGAGGTTATAAAGATCAGGGAATTGCGGTC | 0.868 | 1.15 | 0.986 | 1.35 | 1.92 | 2.14 | 0.473 | 1.01
CGAACGAGGGCATGAGCTGATAGCAAATGCCGAT | 0.6 | 1.19 | 1.39 | 1.96 | 1.06 | 1.15 | -0.325 | 0.803
TCTAGTTGGTCACGGAGGTCACAGACGACGGGTA | 4.64 | 4.79 | 4.98 | 1.02 | 5.24 | 3.72 | 2.35 | 2.78
CCGACAGGGGCATAAGGTTACCATAAGCCAGCCC | 2.13 | 2.36 | 1.62 | 0.428 | 2.01 | 2.43 | 1.43 | 0.293
CTACCAAGGTGAACAAGGTCGTCGATTACTATTC | 2.3 | 2.1 | 1.77 | 1.08 | 2.25 | 3.64 | 1.9 | 1.44
TCTCGGAGGACACGAAGGACAGAGCTTTCCAGAG | 0.867 | 0.776 | 1.75 | 0.518 | 0.243 | 1.48 | 0.544 | 0.139
CAAACTAGGCCACGAAAGGTCAAAGTCGAATGAC | 4.95 | 6.06 | 5.76 | 1.47 | 6.58 | 4.26 | 0.939 | 2.37

From the supplement of paper PMC6555819
